# Compounds without any hit were thinned out: in the full panel of roughly 83,000, 20% have a hit.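 Step 1: grow cells in 96-well plates. Step 2: add test compound at a single concentration. Step 3: incubate 48 h. Step 4: record percent growth.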 Values without a mark were called inactive. Calls of active or inactive are those of the source. Rule for the calls: active = growth percent below 10; inactive = the rest.
# How the values were obtained:
# Test in all cases: NCI-60 one-dose screen, 48 h (100 = growth as untreated, 0 = no growth, -100 = all killed)
# Conditions in all cases: 10 µM unless noted
# [1] = tested on: T-47D breast
# [2] = tested on: BT-549 breast
# [3] = tested on: MDA-MB-435 melanoma
# [4] = tested on: SW-620 colon
# [5] = tested on: MCF7 breast
# [6] = tested on: HCT-116 colon
# [7] = tested on: HCC-2998 colon
# [8] = tested on: KM12 colon
# [9] = tested on: MDA-MB-468 breast
SMILES,growth [1],growth [2],growth [3],growth [4],growth [5],growth [6],growth [7],growth [8],growth [9]
Cc1ccc(S(=O)(=O)N(CCn2ccnc2[N+](=O)[O-])CCn2ccnc2[N+](=O)[O-])cc1,100%,119%,98.7%,100%,100%,102%,114%,105%,96.4%
Nc1nnc(-c2cncc(Br)c2)c(-c2c[nH]c3ccc(Br)cc23)n1,26.1%,47.4%,-14.4% (active),28.1%,50.4%,22.9%,74.7%,41.4%,-4.92% (active)
COc1cccc(/C=C/c2nc3ccccc3c(=O)n2CC(=O)Nc2ccccc2)c1,36.7%,43.9%,70.6%,51.1%,41.6%,35.7%,89.8%,94.2%,83.4%
O=C(c1ccc(O)cc1)C1[C@H](c2ccc(Cl)cc2)[C@@H](c2ccccc2)NC12C(=O)Nc1ccccc12 (some centres not stated),11.7%,-50.7% (active),-34% (active),-12.7% (active),-6.29% (active),-76.8% (active),-61.1% (active),-13.7% (active),-45.2% (active)
N#CCc1nnc(NC(=O)c2ccc(-n3c(=O)[nH]c4ccccc4c3=O)cc2)s1,100%,109%,106%,104%,90.6%,103%,108%,121%,121%
COc1cc(NC(=O)CSc2nnc(-c3ccc(-c4nc5ccc(Cl)cc5[nH]4)cc3)o2)cc(OC)c1OC,41.5%,70.7%,-20.3% (active),40.1%,6.03% (active),33.2%,68.9%,30.8%,3.14% (active)
COc1ccc(/C=C/C(=O)c2ccc(OC)c(S(N)(=O)=O)c2)c(C(F)(F)F)c1,29.3%,-78.9% (active),63.6%,7.45% (active),8.35% (active),-44.3% (active),-95.4% (active),6.97% (active),7.25% (active)
O=C1Nc2cc(-c3ccc(NS(=O)(=O)c4ccc(-c5ccccc5)cc4)cc3)ccc2/C1=C/c1ccc[nH]1,3.17% (active),3.7% (active),40.3%,8.95% (active),-25.2% (active),20.3%,50.8%,34.2%,-52.5% (active)
Cc1cccc(C)c1Nc1nnc(-c2c[nH]c3ccccc23)o1,87.1%,105%,103%,99.5%,83.4%,100%,119%,102%,93.2%
NCCCCn1c(SCCc2c[nH]c3ccccc23)nnc1-c1ccc2ccccc2n1,-63.4% (active),54.5%,-75% (active),-73.1% (active),-88.8% (active),-94.1% (active),-90.2% (active),13.1%,-87.1% (active)
O=C(NC(=S)N1CCN(c2ncnc3c2cnn3-c2ccccc2)CC1)c1ccc(Br)cc1,73.1%,65.1%,80.3%,81.7%,49.8%,60.3%,90.5%,92.5%,78%
CN1C(=O)C2(C(C#N)=C(c3ccc(Cl)cc3)Nc3c2c(-c2ccccc2)nn3-c2ccccc2)c2ccccc21 (configuration not stated),84.6%,93.8%,97.1%,106%,73.8%,73.8%,87%,94.9%,95.4%
Nc1nc2cc(-c3ccc4ncnc(NCc5ccccc5)c4c3)ccc2o1,-53.6% (active),-10.8% (active),16.7%,24.1%,-25.6% (active),-20% (active),40.3%,25.4%,-47.5% (active)
COc1ccc(OC)c(Cn2cc(C#N)c(N)c2C(=O)c2ccc(Br)cc2)c1,35.6%,-86.3% (active),0.655% (active),31.2%,27.9%,24.3%,71.8%,40%,2.73% (active)
Cc1ccc(C(=O)Nc2cc(-c3ccccc3)cc(C(F)(F)F)c2)cc1C#Cc1cnc2cccnn12,42.3%,139%,45.3%,66.7%,39.9%,32.2%,85.3%,41.9%,62.9%
COc1ccc([C@H]2C(C(=O)c3ccc(Cl)cc3)C3(N[C@@H]2c2ccccc2)C(=O)Nc2ccccc23)cc1 (some centres not stated),16.8%,84.3%,23.4%,34.7%,7.51% (active),26.1%,13.7%,15.5%,28.5%
O=C(NNC(=S)NC(=O)c1ccccc1)c1ccc(OCc2nc3ccc(Cl)cc3[nH]2)cc1,10.2%,-51.8% (active),-51.2% (active),19.8%,3.67% (active),-34.6% (active),-80.3% (active),-3.11% (active),-41% (active)
O=C(N/N=C/c1ccc(Cl)o1)c1[nH]c2ccc(Br)cc2c1-c1ccccc1,29.8%,-25.9% (active),-47.9% (active),-29.6% (active),1.67% (active),-56.1% (active),-26% (active),2.65% (active),-9.32% (active)
COc1ccc(-c2nc3ccc(-c4nnc(SCC(=O)Nc5ccc(/C(C)=N\O)cc5)o4)cc3[nH]2)cc1,53.1%,-62.3% (active),14.5%,96.2%,37%,70.5%,126%,37.6%,100%
FC(F)(F)c1cc2c(Cl)ncnc2n1CCN1CCOCC1,96.2%,60.6%,86.4%,59.9%,89%,31.7%,-26.6% (active),96.4%,40.1%
COc1ccc(-c2nc3ccccc3n2CC(=O)N=Nc2c(O)[nH]c3ccc(OC)cc23)cc1,-72.5% (active),20.5%,26.3%,48.6%,58.1%,1.32% (active),114%,85%,52.4%
Cc1ccc(S(=O)(=O)Nc2ccc(-c3ccc4c(c3)NC(=O)/C4=C\c3ccc[nH]3)cc2)cc1,18.8%,63.7%,90.1%,47.2%,3.35% (active),60.6%,106%,67.1%,-25.8% (active)
COc1ccc2c(c1)C(Sc1ccc(Br)cc1)c1c(nc(N)c(C#N)c1N)O2 (configuration not stated),80.3%,56.1%,88%,80.1%,61.9%,75.1%,111%,74.7%,97.1%
CC(C)C[C@H](NC(=O)[C@@H]1CCCCCCCCCCC(=O)N[C@@H](CC(=O)N2CCC[C@@H]2C2CCCC2)C(=O)N1)B(O)O,-20% (active),-79.2% (active),-57.3% (active),4.22% (active),-28.2% (active),-80% (active),-100% (active),-35.7% (active),-70.6% (active)
COc1ccc(NC(=O)Cn2c(/C=C/c3ccc([N+](=O)[O-])cc3)nc3ccccc3c2=O)cc1,56.1%,106%,84.2%,70.5%,73.9%,35.6%,67.5%,82.7%,52%
O=S(=O)(c1nc(-c2ccc(Br)cc2)oc1-c1ccc(Cl)cc1)N1CCCC(O)C1 (configuration not stated),28.8%,76.1%,60%,57%,41.5%,42.5%,33.8%,39%,45.6%
O=C(NNC(=O)c1ccc(OCc2nc3ccc(Cl)cc3[nH]2)cc1)Nc1ccc(Cl)c(C(F)(F)F)c1,16.4%,64.7%,51.4%,65%,49.5%,4.53% (active),73.9%,49.1%,22.4%
O=C(CSc1nc2sc3c(c2c(=O)n1-c1ccc(Cl)cc1)CCCC3)N/N=C/C=C/c1ccccc1,-24.5% (active),-73.7% (active),-50.1% (active),-55.5% (active),12.6%,-13.5% (active),6.29% (active),39.9%,-81.6% (active)

# Source: PubChem BioAssay (NCI)
